This is a sample that favours compounds with a hit; in the whole collection about 3.4% have one here.
HSP90 inh: HSP90 inhibitors, primary screen, cell lysate, luminescence. Heat shock protein HSP 90 (rabbit reticulocyte lysate; luciferase refolding). Rabbit reticulocyte lysate, luciferase refolding luminescence, 3 h. inhibition, % at 5.6 µM. 290,000 compounds, 0.91% hits;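 active = inhibition above the screen-wide mean plus 3 SD, computed separately per campaign, cut at about 16% in these data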;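 note: 0% = DMSO wells and 100% = 60 µM geldanamycin wells; inhibitors lower the luminescence because luciferase stays unfolded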
FXN GAA850 act: FXN promoter activators, primary screen, cell-based, luciferase luminescence, HEK293 lucGAA850. activation, % at 6 µM. HEK293 lucGAA850 FXN promoter luciferase reporter, 24 h; percent of 10 µM SAHA response. 360,000 compounds, 0.56% hits;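 active = activation above the average of all compounds screened plus 3 SD, cutoff fixed separately per campaign, cut at about 7.5% in these data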;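 note: 0% = DMSO wells and 100% = 10 µM SAHA wells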
SMARCA2 act: SMARCA2 (BRM) function activators, primary screen, cell-based, luminescence, high throughput; MG213 cells, MMTV-luciferase reporter, dexamethasone, overnight; activation, % at 9.1 µM; 370,000 compounds, 1% hits; AID 652017, 2013; in the data active = activation above about 7.8%;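 note: 0% = vehicle wells and 100% = reference activator wells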
HSF1 inhib: HSF1 inhibitors in luciferase reporter cells, primary screen, cell-based, NIH3T3, luminescence. NIH3T3-HGL HSE-luciferase, MG132-induced, luminescence 8 h; active compounds read low. activity change, negative = inhibition, % at 7.5 µM (by protocol). 300,000 compounds, 0.77% hits. AID 2098, 2009;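 active = more than half of replicate wells show activity change below -50%, luminescence cut by over half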;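 note: luciferase reports HSF-1 transcriptional activity via heat shock element; 0% = median of DMSO wells and -100% = zero luminescence signal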
PG9 Ab binder: binders of HIV-1 gp120 antibody PG9, primary screen, biochemical, TR-FRET | 360,000 compounds, 0.43% hits | inhibition, % at 6.7 µM | TR-FRET gp120-PG9 antibody binding | AID 624416, 2012; in the data active = inhibition above about 8.5%
AI-2 QS mod: Vibrio harveyi AI-2 quorum sensing modulators, primary screen, JMH597 strain, luminescence/OD600 ratio | Vibrio harveyi JMH597 AI-2 luminescence/OD600 ratio, 9 h; active compounds read low; strain lacks LuxN and CqsS sensors; 0 = neutral-control median | activity change, % at 7.5 µM | 300,000 compounds, 0.4% hits | AID 2094, 2009; in the data active = activity change below about -75%, passing the limit was not always enough;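 note: luminescence divided by OD600 gain over 9 h not by final OD600 alone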
Active calls of the source: *; x = no result shown.

SMILES	HSP90 inh	FXN GAA850 act	SMARCA2 act	HSF1 inhib	PG9 Ab binder	AI-2 QS mod
COc1ccc(Cn2cc(CN3[C@@H](c4ccccc4)COc4cc(Br)ccc4S3(=O)=O)nn2)cc1	x	x	3.3	x	1.6	x
COc1ccc(C(=O)NC2CCSc3ccccc32)cc1 (stereo unspecified)	-0.7	2.1	0.3	1.9	-2.3	12.1
O=C(c1cc(-c2ccc(F)cc2)on1)N1CCCCCC1	16.7*	4.3	2.7	5.3	-0.6	-26.8
COc1ccc(N=C2SC(C(=O)N3CCN(c4ccccc4)CC3)CC(=O)N2C)cc1 (stereo unspecified)	3.2	2.6	-1.9	-77.3*	1.4	31.9
COc1ccc(C(=O)CN2C(=O)c3ccccc3S2(=O)=O)cc1	11.6	-11.5	-9.6	-64.8*	0.1	18.5
Cc1ccc(S(=O)(=O)c2cnc3cc(C)nn3c2N)cc1	0.6	0.5	-0.1	-0.3	1.4	-89.9*
CCCCC1=CC2=C(c3ccco3)C(=O)C(C)(OC(=O)c3ccc(OC)cc3)C(=O)C2=CN1c1ccc(OC)cc1 (stereo unspecified)	x	1.0	0.3	25.8	11.0*	23.3
C=CCN1C(C(=O)OC)CN(Cc2cn(CCC3OCCO3)nn2)CCS1(=O)=O (stereo unspecified)	x	x	-4.2	x	x	x
COC(=O)[C@]12C[C@H](CC(=O)N3CCCC3)C(=O)N(Cc3cccc4ccccc34)C1=C[C@H](C(C)(C)C)O[C@@H]2C	x	x	-2.5	x	x	x
CC(=O)c1c(C)[nH]c(C(=O)NNC(=O)COc2ccc(Cl)cc2C)c1C	x	-0.5	0.2	-1.4	2.4	16.7
COc1cccc(-n2nc(-c3ccnn3-c3cccc(Cl)c3)c(=O)n(C)c2=O)c1	2.8	0.7	-3.0	-53.7*	-1.9	17.1
O=c1[nH]cc(S(=O)(=O)c2ccccc2)[nH]1	1.8	1.8	-0.5	-51.5*	-0.2	17.0
CC(=O)CC[C@H]1CC[C@]2(CCCN(C(=O)C3CCCCC3)C2)O1	x	x	-0.1	x	x	x
c1ccc(N2CCOCCOCCOCCOCC2)cc1	-0.9	0.5	-7.1	-9.8	0.5	10.2
O=C(Cc1ccc(F)cc1)OCC(=O)c1cc2ccccc2o1	16.2*	-0.7	-0.7	-3.5	0.2	7.0
CCOC(=O)c1c(NC(=O)OC)sc(C(=O)N(CC)CC)c1C	3.9	2.5	7.2	-71.9*	1.9	18.2
COC(=O)[C@H]1C[C@@]2(C)c3ccccc3N(C(=O)OC(C)(C)C)[C@H]2N1C(=O)OC(C)(C)C	x	x	1.6	x	x	x
Cc1ccc(NC(=O)C2CCCN2S(=O)(=O)c2ccc3c(c2)n(C)c(=O)c(=O)n3C)cc1C (stereo unspecified)	-4.5	0.7	-1.0	-52.6*	-1.1	6.5
OC1CCN(Cc2cccc(Oc3ccccc3)c2)CC1	-3.8	-0.3	-1.5	-51.3*	-1.9	8.2
CN(C)c1ccc(/C=C/c2ccc3ccccc3[n+]2C)cc1	3.7	-11.6	-8.8	-38.4	-57.8	-92.4*
CCCCN1C(=O)C(CC(=O)NCCc2ccccn2)CC(C(=O)N(CC)CC)=C1C (stereo unspecified)	x	1.7	-2.5	x	-1.2	x
O=C(O)C1CSC(c2ccc3c(c2)OCO3)N1 (stereo unspecified)	-0.8	5.5	2.6	-56.2*	-3.0	28.4
O=C(CCn1nnc2ccccc21)N1CCN(Cc2ccc3c(c2)OCO3)CC1	x	x	-5.7	x	x	x
Cc1ccc(C(=O)Nc2ncc(Cc3ccc(F)cc3)s2)o1	4.2	0.1	7.9*	29.5	1.4	-19.6
C=CCN1C[C@H](COC(=O)c2cccc(C)c2)Oc2cccc(F)c2S1(=O)=O	x	x	-1.4	x	0.0	x
SMILES	HSP90 inh	FXN GAA850 act	SMARCA2 act	HSF1 inhib	PG9 Ab binder	AI-2 QS mod
COc1cc2c(c(OC)c1OC)CC(c1ccccc1)=C(c1ccccc1)CC2NC(=O)C(F)(F)F (stereo unspecified)	x	x	-2.1	x	1.0	x
Cc1cc(Cl)ccc1OCCCC(=O)N1CCOCC1	-0.5	-0.5	3.6	-64.9*	-0.6	19.7
O=C(CCC1CCCNC1)c1ccccc1 (stereo unspecified)	-2.7	x	x	-70.3*	x	0.9
Cc1nc(N)sc1N=Nc1ccc(F)cc1	-1.6	9.7*	2.9	-5.2	-3.0	29.0
C/C(=N/NC(=O)c1ccc2c(c1)OCO2)c1cccc([N+](=O)[O-])c1	-0.5	4.7	3.0	7.6	0.8	19.0
Cc1ccc(OCc2nnc(SCC(=O)Nc3ccc(S(=O)(=O)Nc4cc(C)nc(C)n4)cc3)n2Cc2ccco2)cc1	x	x	-4.9	x	x	x
Cc1ccc(NC(=O)CSCc2cc(=O)n3cc(C)sc3n2)c(C)c1	-1.2	0.4	-0.5	-59.0*	-2.2	27.1
CCCNC(=O)COc1coc(CN2CCN(c3ccccc3OC)CC2)cc1=O	7.6	0.8	2.2	-72.5*	-0.3	10.7
Cc1nc(SCC(=O)Nc2nc3ccccc3s2)c(C#N)c(C)c1C	67.9*	-16.2	-10.0	-92.1*	-1.8	3.8
Cc1nc2c(ccc3nc(NC(=O)Cc4cccc5ccccc45)sc32)s1	1.6	-2.8	-1.8	-56.2*	-0.5	54.7
C=CCn1c(C)nnc1SCC(=O)Nc1nc(C)c(C(=O)N(C)C)s1	0.0	0.1	-0.9	-75.8*	-3.0	27.4
CCn1cc(SCC(=O)Nc2cc(C)on2)c2ccccc21	2.0	1.1	-1.4	-58.9*	-2.4	10.5
O=C(c1ccc(F)cc1)N1CCCC(N2CCN(Cc3ccc4c(c3)OCO4)CC2)C1 (stereo unspecified)	-1.1	-0.1	-3.6	-54.1*	-0.4	11.8
COC(=O)C1=C(C)N(Cc2ccc(C(F)(F)F)cc2)C(=NCc2ccccc2)NC1c1ccc(C(F)(F)F)cc1 (stereo unspecified)	x	x	-6.9	x	-0.2	x
COc1ccc(Cn2c(NC(=O)c3ccccc3)nc(Cc3ccccc3)c2Cc2ccccc2)c(OC)c1	x	x	-4.9	x	x	x
Cc1cccc(N2C(=O)CS/C2=N\NC(=O)c2ccc(Br)cc2)c1C	2.8	3.5	-1.1	-72.1*	0.6	1.0
CN1CCN(S(=O)(=O)c2cccc(C(=O)NCCC3=CCCCC3)c2)CC1	x	-0.7	-2.0	-75.7*	-0.1	34.8
CCOc1cccc2cc(C(=O)Nc3ccccc3-c3ccccc3)c(=O)oc12	-2.8	-4.1	-1.9	-4.1	-0.3	26.4
CCCCCCCCN1C(=O)[C@@H](CC(=O)NCc2cccc(C(F)(F)F)c2)C[C@@]2(C(=O)OC)C1=C[C@H](COCc1ccccc1)O[C@@H]2C	x	x	-1.5	x	x	x
CC(C)CNC(=O)OCc1cn(Cc2ccccc2F)nn1	x	x	-0.8	x	x	x
CCC(CC)NC(=O)CO/N=C/c1ccc(Cl)cc1Cl	2.9	-1.1	7.9*	-0.2	-1.1	17.6
CCOC(=O)N1CCN(C(=O)C[C@H]2C[C@@]3(C(=O)OC)C(=C[C@H](C(C)C)O[C@@H]3C3CC3)N(Cc3ccc(Cl)cc3Cl)C2=O)CC1	x	x	-1.6	x	x	x
COc1ccc(-n2c(SCc3ccc([N+](=O)[O-])cc3)nnc2-c2ccco2)cc1	x	x	-4.8	x	x	x
